Data published in publication PMC4336329 (PLoS ONE, 2015).
In all, about 310,000 compounds went through this assay and about 2,200 (0.71%) showed an effect of 50% or more. Effects have a minus sign here. For the sample, strong results were picked, then their nearest neighbours and some compounds at random.

Target: human ether-à-go-go-related gene (hERG) potassium channel (human, UniProt Q12809)
Assay: primary screen, population patch clamp on CHO cells stably expressing hERG; higher = less effect of the substance

human ether-à-go-go-related gene (hERG) potassium channel, sequence (Q12809 whole entry, looked up): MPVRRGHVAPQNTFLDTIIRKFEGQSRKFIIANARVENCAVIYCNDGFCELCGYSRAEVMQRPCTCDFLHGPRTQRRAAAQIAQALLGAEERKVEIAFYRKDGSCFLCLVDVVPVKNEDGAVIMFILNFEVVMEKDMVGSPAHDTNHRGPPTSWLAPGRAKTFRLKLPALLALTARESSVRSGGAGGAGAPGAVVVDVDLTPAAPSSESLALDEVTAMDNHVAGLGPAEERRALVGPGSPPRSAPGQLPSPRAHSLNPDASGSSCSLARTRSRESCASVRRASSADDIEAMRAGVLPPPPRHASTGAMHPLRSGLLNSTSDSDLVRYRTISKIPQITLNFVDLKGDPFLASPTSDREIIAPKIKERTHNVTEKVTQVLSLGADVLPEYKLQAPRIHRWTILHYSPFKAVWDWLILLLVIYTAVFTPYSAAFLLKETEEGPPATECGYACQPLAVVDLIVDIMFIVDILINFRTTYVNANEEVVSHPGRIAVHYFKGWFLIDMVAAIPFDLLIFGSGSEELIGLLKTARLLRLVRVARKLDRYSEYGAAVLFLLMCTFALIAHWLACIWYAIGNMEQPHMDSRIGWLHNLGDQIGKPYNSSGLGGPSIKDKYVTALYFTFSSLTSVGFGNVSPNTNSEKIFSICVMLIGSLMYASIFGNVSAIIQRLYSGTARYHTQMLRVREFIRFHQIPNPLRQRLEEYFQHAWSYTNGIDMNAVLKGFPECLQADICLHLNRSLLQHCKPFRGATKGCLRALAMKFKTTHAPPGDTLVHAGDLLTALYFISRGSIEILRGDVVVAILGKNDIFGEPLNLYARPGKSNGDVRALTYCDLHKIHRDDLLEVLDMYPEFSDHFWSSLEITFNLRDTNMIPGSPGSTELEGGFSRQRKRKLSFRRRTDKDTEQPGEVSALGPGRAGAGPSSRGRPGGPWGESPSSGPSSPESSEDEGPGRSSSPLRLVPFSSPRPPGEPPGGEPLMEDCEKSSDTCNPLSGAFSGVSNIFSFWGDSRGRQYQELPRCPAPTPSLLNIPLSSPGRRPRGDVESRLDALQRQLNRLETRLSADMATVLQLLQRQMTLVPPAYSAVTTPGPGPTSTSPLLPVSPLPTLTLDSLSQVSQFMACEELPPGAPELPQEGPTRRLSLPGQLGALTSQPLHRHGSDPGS

In order of rising “hERG current change (%, negative = inhibition) at 1uM” value:
1. O=C(NCCN1CCN(C(=O)c2ccc([N+](=O)[O-])cc2)CC1)C(=O)NCc1ccccc1  -85.9%
2. O=C(NCCN1CCN(C(=O)c2ccc([N+](=O)[O-])cc2)CC1)C(=O)Nc1ccc(F)cc1  -84.3%
3. O=C(NCCN1CCN(C(=O)c2ccc(F)cc2)CC1)C(=O)NCc1ccccc1  -75.1%
4. CC(NC(=O)C(=O)NCCN1CCN(C(=O)c2ccc([N+](=O)[O-])cc2)CC1)c1ccccc1 (stereo not shown)  -67.8%
5. CCOc1ccc(NC(=O)C(=O)NCCN2CCN(C(=O)c3ccc(C)cc3)CC2)cc1  -65.5%
6. O=C(NCCN1CCN(C(=O)c2ccc(Br)cc2)CC1)c1ccc(Br)cc1  -63.5%
7. O=C(NCCN1CCN(C(=O)c2ccc(F)cc2)CC1)c1ccc(F)cc1  -32%
8. COc1ccc(NC(=O)C(=O)NCCN2CCN(C(=O)c3ccc(C)cc3)CC2)cc1  -28.6%
9. O=C(NCCN1CCN(c2ccc([N+](=O)[O-])cc2)CC1)NCc1ccccc1  -20.2%
10. O=C(NCCN1CCN(C(=O)c2cccc(Br)c2)CC1)C(=O)NCc1ccccc1  -11.2%
11. CC(C)(C)c1ccc(C(=O)N2CCN(CCNC(=O)C(=O)NCc3ccccc3)CC2)cc1  -8.22%
12. CC12CC3CC(C)(C1)CC(C(=O)NNC(=O)c1ccncc1)(C3)C2  -7.13%
13. CCCCc1ccc(NC(=O)C(=O)NCCN2CCN(C(=O)c3ccc([N+](=O)[O-])cc3)CC2)cc1  0.387%
14. O=C(NCCN1CCN(C(=O)c2cccc([N+](=O)[O-])c2)CC1)C(=O)NCc1ccc(Cl)cc1  0.645%
15. CCOC(=O)c1c(NC(=O)C2C3C=CC(C3)C2C(=O)O)sc2c1CC(C)(C)OC2 (stereo not shown)  2.99%
16. Cl.O=C(NCCN1CCCC1)c1ccc(Br)cc1  3.38%
17. COc1ccc([N+](=O)[O-])c(OC)c1C(=O)NC(=O)Nc1c(F)c(F)c(F)c(F)c1F  4.71%
18. Cc1ccc(C(=O)N2CCN(CCNC(=O)C(=O)NC(C)C)CC2)cc1  7.95%
19. CC(NC(=O)C(=O)NCCN1CCN(C(=O)c2ccccc2Br)CC1)c1ccccc1 (stereo not shown)  9.08%
20. CNC(=O)C(=O)NCCN1CCN(C(=O)c2ccc([N+](=O)[O-])cc2)CC1  9.09%
21. CCOC(=O)CC1(NC(=O)c2cc(COc3cccc(OC)c3)on2)CCCCC1  10.3%
22. CCOc1ccc(NC(=O)C(=O)NCCN2CCN(S(=O)(=O)c3ccc(C)cc3)CC2)cc1  11.6%
23. CN1CCN(S(=O)(=O)c2cccc(C(=O)Oc3cccc(C#N)c3)c2)CC1  11.8%
24. CC(=O)c1ccc(NC(=S)Nc2cccc(Cl)c2C)cc1  12.3%
25. CCNC(=O)NC(=O)COC(=O)CNC(=O)COc1ccccc1  14.5%
